NLRP3 yeast inh = blocks the NALP3 inflammasome reconstituted in yeast | hit rate 0.39% among 330,000 | inhibition, % at 10 µM | Yeast reconstituted NLRP3/ASC/caspase-1, beta-gal luminescence, 24 h | AID 2825;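 active = inhibition of 50% or more; inactive = inhibition below 50%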;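 note: plate controls were induced DMSO wells for no effect and uninduced yeast grown without galactose for full effect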
CHT allo act = allosterically activates the human high affinity choline transporter | Q9GZV3 | CHT-expressing cells, membrane potential dye, choline EC20; stronger effect = higher value; LV-AA mutant CHT in HEK293 cells | B-score at 10 µM | hit rate 0.49% among 310,000 | AID 488977;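 active = initial fluorescence not abnormally high and integrated response B-score, plate-corrected, over 3 SD above library mean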
Target sequence (Q9GZV3 whole entry, looked up): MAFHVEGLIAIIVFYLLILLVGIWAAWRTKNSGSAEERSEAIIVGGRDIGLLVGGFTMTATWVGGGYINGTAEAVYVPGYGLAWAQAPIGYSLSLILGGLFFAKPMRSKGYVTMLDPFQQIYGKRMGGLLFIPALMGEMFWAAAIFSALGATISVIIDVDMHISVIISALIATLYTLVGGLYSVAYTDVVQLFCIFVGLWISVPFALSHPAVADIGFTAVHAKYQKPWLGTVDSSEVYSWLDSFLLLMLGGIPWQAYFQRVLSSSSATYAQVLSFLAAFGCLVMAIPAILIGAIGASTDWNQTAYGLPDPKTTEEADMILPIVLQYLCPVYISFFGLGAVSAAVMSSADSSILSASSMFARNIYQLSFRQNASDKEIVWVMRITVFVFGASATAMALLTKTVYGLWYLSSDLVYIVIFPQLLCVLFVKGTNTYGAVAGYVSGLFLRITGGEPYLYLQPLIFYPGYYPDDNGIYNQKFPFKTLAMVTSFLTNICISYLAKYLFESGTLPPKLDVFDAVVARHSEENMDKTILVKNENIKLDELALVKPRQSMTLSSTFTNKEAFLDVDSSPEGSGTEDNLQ
Mot1-301 SUMO = SUMOylation pathway inhibition by Mot1-301 growth rescue; S. cerevisiae Mot1-301 growth rescue, ATP luminescence, 38.5C; percent above DMSO median, 100 means doubled; growth rescue, % at 18.8 µM; AID 2716; hit rate 1% among 320,000;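 active = every valid replicate shows activation above 250% relative to neutral control wells; inactive = the rest, any valid replicate at or below 250%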;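 note: OY570 slx delta 5 strain wells were the positive control but not used for scaling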
NALP1 inh = blocks the NALP1 inflammasome reconstituted in yeast; inhibition, % at 10 µM; hit rate 0.61% among 280,000; AID 2071; S. cerevisiae NALP1/ASC/caspase-1 growth, X-gal OD620, 72 h; in the data active = inhibition mostly above about 24%, no sharp cut-off; inactive = mostly below about 32%
CHT inh = inhibits the human high affinity choline transporter; Q9GZV3; CHT-expressing cells, membrane potential dye, choline response; stronger effect = lower value; B-score at 10 µM; hit rate 0.86% among 310,000;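 active = B-score over 3 SD under the library average, and starting fluorescence ratio not unusually high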;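 note: choline stimulus applied at its EC90 after an EC20 pre-addition; B-score computed on integrated fluorescence ratio after choline addition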
Bfl-1 A1 inh = inhibitors of the anti-apoptotic protein A1, read as caspase activation | caspase activation, % (concentration not given with the values) | MEF A1-2A-BIM cells, Caspase-Glo 3/7 luminescence, 3 h; percent of clofoctol response, vehicle zero | hit rate 0.066% among 330,000 | AID 2462;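 active = over half of replicate activation scores above 10%, or exactly half above 10 with the replicate mean above 10; inconclusive = replicate mean below 10 yet half the replicates above 10; inactive = over half of replicates below 10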
Mot1 SUMO dose = yeast SUMO pathway inhibition in dose response; shares compounds with Mot1-301 SUMO; S. cerevisiae Mot1-301 galactose growth, ATP luminescence, 24 h; -100 = growth of slx-deleted rescue strain; 2,300 tested, under 10 active; growth activity, percent, % at 42 µM;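 active = Signal drops as the depositor expects, and the fitted half-maximal dose is no more than ten times the top valid tested dose; inconclusive = Poor fit, or a flat curve whose signal drops by 30% to 70%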;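 note: more negative values mean stronger growth rescue toward the control strain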
Numbers without * were called inactive; i = inactive; ? = inconclusive; nt = not tested or not shown; + = active, no number; [ ] = another dose, or the depositor's remark. Compounds with a hit are over-represented: about 3% of the library has one in this group of screens.

SMILES	NLRP3 yeast inh	CHT allo act	Mot1-301 SUMO	NALP1 inh	CHT inh	Bfl-1 A1 inh	Mot1 SUMO dose
Cn1c(NCc2ccco2)nc2c1c(=O)n(Cc1ccc(Cl)cc1)c(=O)n2C	17	i	+	12	i	0	1
CCn1nc(CC(=O)Nc2ccc(-n3cnnn3)c(C)c2)c2ccccc2c1=O	28	i	724*	13	i	0	1
COc1cc(-c2c(NC(=O)c3ccco3)oc3ccccc3c2=O)cc(OC)c1OC	-1	i	-7	5	i	1	nt
Cc1ccc(NS(=O)(=O)c2c(C)[nH]c(C)c2C(=O)N2CCCCC2)cc1F	15	i	-5	12	i	0	nt
COc1ccc(NC(=O)CN(C)C(=O)CCc2c[nH]c3ccccc23)cc1	7	i	-5	7	i	1	nt
CCCCn1c(Nc2ccc(OC)cc2)nc2ccccc21	19	i	15	-5	i	0	nt
O=C(O)c1ccc(Cl)c(NCc2cccs2)c1	12	i	560*	-5	i	0	0
Cc1ccc(C(=O)NCCCN2CCOCC2)cc1	-16	i	410*	nt	i	1	0
O=C(CCCNC(=O)/C(=C/c1ccccc1F)NC(=O)c1ccccc1)OCc1ccccc1	12	i	496*	25	i	1	1
CCN(CC(=O)N1CCCCCC1)S(=O)(=O)c1ccc(Cl)cc1	12	i	+	9	i	1	0
CCN1CCN(C(=O)NS(=O)(=O)c2ccc(C)cc2)CC1	7	nt	nt	2	nt	nt	nt
COc1c(C)cc(S(=O)(=O)NC2CC(C)(C)NC(C)(C)C2)c(C)c1C	2	i	687*	-13	i	0	1
CCOc1cc(N2CCOCC2)c(OCC)cc1NC(=O)CN1C(=O)C2C3C=CC(C3)C2C1=O (centres undefined)	-4	i	0	-7	i	0	nt
COc1cccc(N=Nc2c(=O)[nH]n3c(=O)cc(C)[nH]c23)c1	30	i	372*	-17	i	-3	1
COCCn1c(SCC(=O)Nc2nc3ccccc3s2)nnc1-c1ccoc1C	7	i	601*	nt	i	0	1
CC(C)c1ccc(/C=C/C2=NNC(=O)CC2)cc1	32	i	17	-13	i	-10	nt
O=C(Nc1ccc2nc(-c3ccc4nc[nH]c4c3)[nH]c2c1)c1cccs1	14	i	465*	22	i	0	0
CCOC(=O)C(Cc1ccccc1)NC(C)=O (centres undefined)	-9	i	-9	7	i	-1	nt
O=C(c1cc(-c2ccc(Cl)cc2)n(-c2ccc(Cl)cc2)n1)N1CCOCC1	14	i	399*	20	i	0	0
O=C(O)[C@H]1CCCC[C@H]1C(=O)Nc1ccc(S(=O)(=O)N2CCCCC2)cc1	13	i	8	8	i	0	nt
Cc1ccc(S(=O)(=O)N2CCCC2C(=O)NCCc2ccccc2)cc1 (centres undefined)	9	i	471*	-10	i	-1	0
C=CCNC(=O)c1onc(CSc2cccc(C)c2)c1C(=O)O	10	i	775*	-6	i	-1	1
CCCCc1nnc(NC(=O)CSc2nc(O)c(-c3ccccc3)c(=O)[nH]2)s1	9	i	631*	24	i	2	1
CN1CCN(c2nc(C(N)=O)cc(-c3ccccc3)n2)CC1	7	i	-21	10	i	0	nt
COc1cc(/C=C(\C#N)C(=O)Nc2ccc(C(=O)O)cc2)ccc1OC(=O)c1cccc(F)c1	4	i	827*	-23	i	-2	1
Brc1ccccc1OCCN1CCOCC1	18	i	-8	9	i	1	nt
